Here are results for five compounds from PubChem BioAssay (EPA / NIEHS).

“And” between values parts separate entries of the source, which are not always exact repeats. Identical values can stand only once. More than one record can exist for a structure, and the calls need not agree. The source made the active and inactive calls. The calls were made as follows: active = hit-call score of the fitted dose curve at least 0.9, where 1 is the maximum; inactive = score below 0.9.

Read-out in assay [1]: Tissue Factor, F3 (gene 2152)
Kind of assay: BSK_CASM3C_TissueFactor: BioMAP Diversity Plus: CASM3C Assay for Tissue Factor Biomarker Activity (AID 2283052).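 Also: cell surface tissue factor protein level read by ELISA.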 Conditions: primary human coronary artery smooth muscle cells; actives raise or lower the signal.

Read-out in assay [2]: Interferon-gamma inducible Protein 10 (IP10), CXCL10 (gene 3627)
Kind of assay: BSK_hDFCGF_IP10: BioMAP Diversity Plus: hDFCGF Assay for Interferon-gamma inducible Protein 10 (IP10) Biomarker Activity (AID 2283053). The conditions noted are these: primary human foreskin fibroblasts; actives raise or lower the signal. Summed up:
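Primary foreskin fibroblasts, human; 24 h compound exposure; IP-10 by ELISA; bidirectional fit vs DMSO.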

Read-out in assay [3]: Urokinase-type plasminogen activator receptor (uPAR), PLAUR (gene 5329)
Briefly: BSK_CASM3C_uPAR: BioMAP Diversity Plus: CASM3C Assay for Urokinase-type plasminogen activator receptor (uPAR) Biomarker Activity (AID 2283054).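 Also: cell-surface uPAR protein level quantified by ELISA.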 Conditions: primary human coronary artery smooth muscle cells; actives raise or lower the signal.

Read-out in assay [4]: Vascular cell adhesion molecule 1 (VCAM1), VCAM1 (gene 7412)
Kind of assay: BSK_CASM3C_VCAM1: BioMAP Diversity Plus: CASM3C Assay for Vascular cell adhesion molecule 1 (VCAM1) Biomarker Activity (AID 2283055).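 Also: VCAM-1 protein level quantified by ELISA on the cells.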 Conditions: primary human coronary artery smooth muscle cells; actives raise or lower the signal.

Read-out in assay [5]: Collagen III, COL3A1 (gene 1281)
Kind of assay: BSK_hDFCGF_CollagenIII: BioMAP Diversity Plus: hDFCGF Assay for Collagen III Biomarker Activity (AID 2283056). The conditions noted are these: primary human foreskin fibroblasts; actives raise or lower the signal. Summed up:
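ELISA read-out of collagen III from human skin fibroblast cultures sampled 24 h post-dosing. Values were derived by bidirectional fitting relative to the DMSO vehicle control.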

Read-out in assay [6]: Epidermal growth factor receptor (EGFR), EGFR (gene 1956)
Briefly: BSK_hDFCGF_EGFR: BioMAP Diversity Plus: hDFCGF Assay for Epidermal growth factor receptor (EGFR) Biomarker Activity (AID 2283057). The conditions noted are these: primary human foreskin fibroblasts; actives raise or lower the signal. Summed up: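 hDFCGF system, primary human foreskin fibroblasts; compound 24 h; EGFR measured by ELISA; DMSO = negative control/baseline; bidirectional fitting.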

Read-out in assay [7]: Interleukin-8 (IL8), CXCL8 (gene 3576)
Kind of assay: BSK_hDFCGF_IL8: BioMAP Diversity Plus: hDFCGF Assay for Interleukin-8 (IL8) Biomarker Activity (AID 2283058). The conditions noted are these: primary human foreskin fibroblasts; actives raise or lower the signal. Summed up: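 Cells used are human skin primary fibroblasts. Chemical is added, cultures run 24 h, then IL-8 is quantified by ELISA, and gain or loss versus DMSO control is fitted in both directions.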

Read-out in assay [8]: Macrophage colony-stimulating factor (MCSF), CSF1 (gene 1435)
Briefly: BSK_hDFCGF_MCSF: BioMAP Diversity Plus: hDFCGF Assay for Macrophage colony-stimulating factor (MCSF) Biomarker Activity (AID 2283060). Conditions: primary human foreskin fibroblasts; actives raise or lower the signal. Summed up:
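Primary human foreskin fibroblasts dosed with chemical; 24 h later, M-CSF quantified by ELISA; curves fitted in both directions vs DMSO negative control.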

Assay [9] can be described thus: BSK_hDFCGF_SRB: Viability Assessment in the BioMAP Diversity Plus: hDFCGF Assay (AID 2283061).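 Also: cells exposed to compound for 24 h before the read.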 Conditions: primary human foreskin fibroblasts. Summed up:
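Readout is SRB absorbance at 560 nm, reflecting total protein in parallel cultures of human foreskin fibroblasts harvested 24 h after chemical dosing. Activity was fitted bidirectionally relative to DMSO.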

Read-out in assay [10]: TIMP metallopeptidase inhibitor 1 (TIMP1), TIMP1 (gene 7076)
Kind of assay: BSK_hDFCGF_TIMP1: BioMAP Diversity Plus: hDFCGF Assay for TIMP metallopeptidase inhibitor 1 (TIMP1) Biomarker Activity (AID 2283062). The conditions noted are these: primary human foreskin fibroblasts; actives raise or lower the signal. A digest of the protocol: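 Human skin fibroblasts (primary), hDFCGF system; compound exposure 24 h; TIMP-1 by ELISA; bidirectional fit vs DMSO negative control; overt cytotoxicity by SRB in parallel wells.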

Read-out in assay [11]: Monokine induced gamma interferon (MIG), CXCL9 (gene 4283)
Kind of assay: BSK_hDFCGF_MIG: BioMAP Diversity Plus: hDFCGF Assay for Monokine induced gamma interferon (MIG) Biomarker Activity (AID 2283063). Conditions: primary human foreskin fibroblasts; actives raise or lower the signal. Summed up: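 Chemicals were added to primary human foreskin fibroblast cultures, which were sampled 24 h later. MIG levels were then quantified by ELISA and responses fitted in both directions relative to DMSO.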

Read-out in assay [12]: Matrix Metallopeptidase 1 (MMP1), MMP1 (gene 4312)
Briefly: BSK_hDFCGF_MMP1: BioMAP Diversity Plus: hDFCGF Assay for Matrix Metallopeptidase 1 (MMP1) Biomarker Activity (AID 2283064). The conditions noted are these: primary human foreskin fibroblasts; actives raise or lower the signal. Summed up:
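Primary human foreskin fibroblasts in the hDFCGF system were dosed with test chemical, and MMP1 was measured by ELISA 24 h later. Values come from bidirectional curve fitting against the DMSO baseline.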

Read-out in assay [13]: Plasminogen activator inhibitor-1 (PAI1), SERPINE1 (gene 5054)
Briefly: BSK_hDFCGF_PAI1: BioMAP Diversity Plus: hDFCGF Assay for Plasminogen activator inhibitor-1 (PAI1) Biomarker Activity (AID 2283066). Conditions: primary human foreskin fibroblasts; actives raise or lower the signal. A digest of the protocol: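 Primary dermal fibroblasts (human foreskin), hDFCGF system; compound 24 h; PAI-1 by ELISA; bidirectional fit vs DMSO control.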

Read-out in assay [14]: Intercellular Adhesion Molecule 1 (ICAM1), ICAM1 (gene 3383)
Kind of assay: BSK_KF3CT_ICAM1: BioMAP Diversity Plus: KF3CT Assay for Intercellular Adhesion Molecule 1 (ICAM1) Biomarker Activity (AID 2283067). Conditions: primary human keratinocytes with fibroblasts; actives raise or lower the signal. A digest of the protocol: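 ICAM-1 levels are measured by ELISA 24 h after dosing a primary human co-culture of keratinocytes and foreskin fibroblasts. Activity in either direction is fitted relative to DMSO vehicle.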

The nature of assay [15]: BSK_KF3CT_SRB: Viability Assessment in the BioMAP Diversity Plus: KF3CT Assay (AID 2283069).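 Also: total protein by sulforhodamine B staining as a cytotoxicity measure; read 24 h after compound addition; fitted for both signal gain and loss against DMSO baseline.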 Conditions: primary human keratinocytes with fibroblasts. A digest of the protocol:
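Human primary keratinocyte plus foreskin fibroblast co-culture exposed to chemicals for 24 h. Total protein measured by 0.1% sulforhodamine B staining after 10% TCA fixation, read at 560 nm; bidirectional fitting versus DMSO baseline.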

Read-out in assay [16]: TIMP metallopeptidase inhibitor 2 (TIMP2), TIMP2 (gene 7077)
Kind of assay: BSK_KF3CT_TIMP2: BioMAP Diversity Plus: KF3CT Assay for TIMP metallopeptidase inhibitor 2 (TIMP2) Biomarker Activity (AID 2283071). Conditions: primary human keratinocytes with fibroblasts; actives raise or lower the signal. A digest of the protocol:
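Cells: human keratinocytes co-cultured with foreskin fibroblasts. Treat with chemical, 24 h. Measure TIMP-2 by ELISA; fit curves bidirectionally vs DMSO baseline.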

A short description of assay [17]: BSK_hDFCGF_Proliferation: Cell Proliferation Assessment in the BioMAP Diversity Plus: hDFCGF Assay (AID 2283059).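 Also: curves fitted for both rise and fall of signal versus DMSO baseline.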 The conditions noted are these: primary human foreskin fibroblasts. Summed up:
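Primary human foreskin fibroblasts, sub-confluent; […]; 10% TCA fix, 0.1% SRB stain, A560 total protein. Gain/loss fitted bidirectionally vs DMSO control.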

Read-out in assay [18]: Interferon-gamma inducible Protein 10 (IP10), CXCL10 (gene 3627)
Kind of assay: BSK_KF3CT_IP10: BioMAP Diversity Plus: KF3CT Assay for Interferon-gamma inducible Protein 10 (IP10) Biomarker Activity (AID 2283068). Conditions: primary human keratinocytes with fibroblasts; actives raise or lower the signal. Summed up:
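In a primary skin co-culture of keratinocytes and fibroblasts, IP-10 is quantified by ELISA at 24 h after dosing. SRB staining of parallel wells monitors overt toxicity. Curves are fitted both directions against DMSO.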

Turning to `CC/C(=C(\c1ccccc1)c1ccc(OCCN(C)C)cc1)c1ccccc1`, the AC50 in [1] is 13.7 µM (active); in assay [2] it was 8.93 µM (active) and 7.96 µM (active); in assay [3] it was 25.9 µM (active) and 14.2 µM (active); in [4] it was 29 µM (active) and 16.1 µM (active); in assay [5], 9.76 µM (active) and 7.96 µM (active); in [7], 9.19 µM (active) and 7.91 µM (active). Moreover, the AC50 is 7.77 µM (active) and 7.23 µM (active) in [8]; 6.75 µM (active) and 6.55 µM (active) in assay [9]; 8.65 µM (active) and 11.5 µM (active) in assay [10]; 9.37 µM (active) and 11 µM (active) in assay [11]; 10.1 µM (active) and 11.1 µM (active) in assay [12]; 7.69 µM (active) and 7.18 µM (active) in assay [13]. Also, the AC50 in assay [14] was 9.03 µM (active) and 8.65 µM (active); in [15] it was 6.49 µM (active) and 9.44 µM (active); in [16], 7.86 µM (active) and 9.54 µM (active). Besides, the result in [1] and in assay [6] was inactive.

As for `CCCO[Si](OCCC)(OCCC)OCCC`, the outcome in assay [1], in assay [2], in assay [3], in assay [4], in [5] and in assay [6] was inactive. In addition, the result in assay [7], in assay [8], in assay [9], in assay [10], in assay [11] and in assay [12] was inactive. Moreover, the outcome in assay [13], in assay [14], in [15] and in assay [16] was inactive. Further, the AC50 in [17] was 31.1 µM (active) and 25.8 µM (active).

With `CC(C)(C)c1cccc(O)c1`, the result in assay [1], in [2], in [3], in assay [4], in [5] and in assay [6] was inactive. The result in [7], in assay [8], in assay [9], in assay [10], in [11] and in [12] was inactive. Moreover, the result in assay [13], in assay [14], in assay [18], in assay [15] and in assay [16] was inactive.

Regarding `C=C(F)C(=O)OC(C(F)(F)F)C(F)(F)F`, the outcome in [1], in [2], in assay [3], in assay [4], in [5] and in assay [6] was inactive. In addition, the outcome in [7], in assay [8], in assay [9], in assay [10], in [11] and in assay [12] was inactive. Besides, the outcome in assay [13], in assay [14], in assay [15] and in [16] was inactive. Besides, the AC50 in assay [9] is 38.2 µM (active).

In the case of `C[C@]12CC[C@@H]3c4ccc(O)cc4CC[C@H]3[C@@H]1CC[C@@H]2O`, the result in assay [1], in assay [2], in assay [3], in assay [4], in assay [6] and in [7] was inactive. The outcome in assay [8], in assay [9], in [10], in [11], in assay [12] and in assay [13] was inactive. In addition, the result in [14], in [18], in [15] and in [16] was inactive. The AC50 is 20 µM (active) in assay [5] and 22.8 µM (active) in [17].
